The values below come from PubChem BioAssay (NCI).

The nature of assay [1]: NCI Yeast Anticancer Drug Screen. Data for the rad50 strain (AID 155).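 Further: 0% = growth of vehicle-only cultures of the same strain.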 The settings on record: S. cerevisiae rad50 strain growth inhibition, stronger effect = higher value. In a few lines:
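A DNA repair-deficient yeast mutant serves as the test organism; compound-induced growth inhibition is calculated against vehicle-treated cells.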

Assay [2] can be described thus: NCI Yeast Anticancer Drug Screen. Data for the mec2-1 strain (AID 157). The settings on record: S. cerevisiae mec2-1 strain, stronger effect = higher value. A digest of the protocol:
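Readout is yeast growth inhibition, normalised to vehicle-treated controls, in the mec2-1 strain exposed to compound.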

Assay [3] can be described thus: NCI Yeast Anticancer Drug Screen. Data for the sgs1 mgt1 strain (AID 161).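 Further: 0% = growth of cultures given vehicle only.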 The note with it: S. cerevisiae sgs1 mgt1 strain, stronger effect = higher value. In a few lines:
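Compounds are added to genetically altered yeast, and growth is compared with cultures given vehicle alone to give percent inhibition.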

Assay [4] is described as follows: NCI Yeast Anticancer Drug Screen. Data for the bub3 strain (AID 167). The settings on record: S. cerevisiae bub3 mutant strain, stronger effect = higher value. In a few lines: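 Inhibition values come from growth of compound-treated mutant yeast normalised to vehicle-treated controls.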
Assay [5] can be described thus: NCI Yeast Anticancer Drug Screen. Data for the mlh1 rad18 strain (AID 175). The note with it: S. cerevisiae mlh1 rad18 strain growth inhibition, stronger effect = higher value. In a few lines:
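Test agents were incubated with a yeast strain of defined genotype (DNA damage repair defect). Inhibition of growth was derived by comparison with vehicle-exposed cultures.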

Assay [6] in a line: NCI Yeast Anticancer Drug Screen. Data for the cln2 rad14 strain (AID 165).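 Further: 0% = growth equal to vehicle treated cultures.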 The note with it: S. cerevisiae cln2 rad14 strain, stronger effect = higher value. In a few lines:
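Relative to vehicle controls, growth inhibition of compound-treated cln2 rad14 yeast was recorded.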

The mark [7] stands for this setting: at 5.0 µM (retest, dose inferred, filed as 0.5).
Where [8] appears, read: at 50.0 µM (retest, dose inferred, filed as 5.0).

The structures appear in SMILES notation. “And” between values parts separate entries of the source, which are not always exact repeats. Equal values may be shown once. About 79,000 compounds went through this panel and 15% of them were active in at least one assay; those are over-represented in the sample as a whole. Where a structure was tested more than once in an assay, its records may differ in their call. The source made the active and inactive calls. No stated cut-off is given here; in the data, active means growth inhibition above about 70%; inactive means the rest.

Take `BrC(c1cccc2ccccc12)c1cccc2ccccc12`: the growth inhibition in assay [1] (setting [7]) is 23% (inactive); in assay [1] (setting [8]), 97% (active); in assay [1] (at 50.0 µM), 95.5% (active); in assay [2] (setting [7]), 20% (inactive); in assay [2] (setting [8]), 97% (active); in assay [2] (at 50.0 µM), 94.7% (active). The growth inhibition in assay [3] (setting [7]) is 1% (inactive); in assay [3] (setting [8]), 96% (active); in assay [3] (at 50.0 µM), 94.8% (active); in assay [4] (setting [7]) it was -6% (inactive); in assay [4] (setting [8]), 96% (active); in assay [4] (at 50.0 µM), 94.2% (active). Further, the growth inhibition was 18% (inactive) in assay [5] (setting [7]), 95% (active) in assay [5] (setting [8]) and 95% (active) in assay [5] (at 50.0 µM).
On to `CC1=NC(=Cc2ccc([N+](=O)[O-])cc2)C(=O)N1n1c(-c2ccccc2)nc2ccccc2c1=O`, for which the growth inhibition in assay [1] (setting [7]) was 3% (inactive); in assay [1] (setting [8]) it was 1% (inactive); in assay [1] (at 50.0 µM), 48.9% (inactive); in assay [2] (setting [7]) it was -13% (inactive); in assay [2] (setting [8]), 0% (inactive); in assay [2] (at 50.0 µM), 63.8% (inactive). For the same compound, the growth inhibition in assay [3] (setting [7]) is 5% (inactive); in assay [3] (setting [8]), 7% (inactive); in assay [3] (at 50.0 µM), 45.3% (inactive); in assay [4] (setting [7]) it was -15% (inactive); in assay [4] (setting [8]) it was -2% (inactive); in assay [4] (at 50.0 µM), 68% (inactive). For the same compound, the figures for the growth inhibition in assay [5] (setting [7]), in assay [5] (setting [8]) and in assay [5] (at 50.0 µM) were 11% (inactive), 1% (inactive) and 62.8% (inactive), respectively.
As to `CCOC(=O)C1=C(C(=O)c2ccc(OC)cc2)C(c2c(Cl)cccc2Cl)C(C(=O)c2ccc(OC)cc2)=C(C(=O)OCC)N1`, the growth inhibition in assay [1] (setting [7]) was 8% (inactive); in assay [1] (setting [8]) it was 19% (inactive); in assay [1] (at 50.0 µM) it was 53.9% (inactive); in assay [3] (setting [7]), 19% (inactive); in assay [3] (setting [8]), -5% (inactive); in assay [3] (at 50.0 µM) it was 70.3% (active). The growth inhibition was -19% (inactive) in assay [6] (setting [7]); 18% (inactive) in assay [6] (setting [8]); 88.2% (active) in assay [6] (at 50.0 µM); 14% (inactive) in assay [4] (setting [7]); 7% (inactive) in assay [4] (setting [8]); 88.7% (active) in assay [4] (at 50.0 µM). Besides, the growth inhibition in assay [5] (setting [7]) was 6% (inactive); in assay [5] (setting [8]) it was 0% (inactive); in assay [5] (at 50.0 µM), 81.8% (active).
Turning to `CC1=CC(C)=Nc2ccc(Cl)cc2N1`, the growth inhibition is -2% (inactive) in assay [1] (setting [7]); 9% (inactive) in assay [1] (setting [8]); -1.1% (inactive) and 52% (inactive) in assay [1] (at 50.0 µM); 2% (inactive) in assay [2] (setting [7]); 2% (inactive) in assay [2] (setting [8]); 11.4% (inactive) and 2.6% (inactive) in assay [2] (at 50.0 µM). Also, the growth inhibition in assay [3] (setting [7]) was -4% (inactive); in assay [3] (setting [8]), -1% (inactive); in assay [3] (at 50.0 µM), -5.1% (inactive) and 41% (inactive); in assay [6] (setting [7]) it was 1% (inactive); in assay [6] (setting [8]), 7% (inactive); in assay [6] (at 50.0 µM), -15.9% (inactive) and -11.8% (inactive). Also, the growth inhibition was -2% (inactive) in assay [5] (setting [7]); 7% (inactive) in assay [5] (setting [8]); 9.35% (inactive) and 75.1% (active) in assay [5] (at 50.0 µM).
On to `CN1CCN(CN2C(=O)C3C4C=CC(C3C2=O)C2C3C(=O)N(CN5CCN(C)CC5)C(=O)C3C42)CC1` (stereo not given), for which the growth inhibition in assay [1] (setting [7]) is -3% (inactive); in assay [1] (setting [8]) it was -12% (inactive); in assay [1] (at 50.0 µM), -28.4% (inactive) and -8.45% (inactive) and -17.1% (inactive); in assay [3] (setting [7]) it was -1% (inactive); in assay [3] (setting [8]), 0% (inactive); in assay [3] (at 50.0 µM) it was -18.7% (inactive) and 18.9% (inactive) and -32.5% (inactive). The growth inhibition in assay [6] (setting [7]) is -10% (inactive); in assay [6] (setting [8]), -9% (inactive); in assay [6] (at 50.0 µM), -7.45% (inactive) and 32.5% (inactive) and -40.9% (inactive); in assay [4] (setting [7]) it was 11% (inactive); in assay [4] (setting [8]), 2% (inactive); in assay [4] (at 50.0 µM), -13.5% (inactive) and -11.5% (inactive) and -76% (inactive). Also, the growth inhibition is -1% (inactive) in assay [5] (setting [7]); 18% (inactive) in assay [5] (setting [8]); -4.4% (inactive) and -31.1% (inactive) and -65% (inactive) in assay [5] (at 50.0 µM).
Consider `OCc1ccccc1C(c1ccccc1)c1ccccc1`, for which the growth inhibition in assay [1] (setting [7]) is 0% (inactive); in assay [1] (setting [8]) it was 98% (active); in assay [1] (at 50.0 µM) it was 3.45% (inactive); in assay [2] (setting [7]), 9% (inactive); in assay [2] (setting [8]), 99% (active); in assay [2] (at 50.0 µM), 64.7% (inactive). For the same compound, the growth inhibition in assay [3] (setting [7]) is -1% (inactive); in assay [3] (setting [8]), 70% (active); in assay [3] (at 50.0 µM), 73% (active); in assay [4] (setting [7]), 0% (inactive); in assay [4] (setting [8]) it was 99% (active); in assay [4] (at 50.0 µM), 91% (active). Further, the values for the growth inhibition in assay [5] (setting [7]), in assay [5] (setting [8]) and in assay [5] (at 50.0 µM) were 6% (inactive), 94% (active) and 84.1% (active), respectively.
As for `CCN(CC)Cc1cc2c(cc1O)CC[C@@H]1[C@@H]2CC[C@]2(C)C(=O)CC[C@@H]12`, the growth inhibition in assay [1] (setting [7]) was 39% (inactive); in assay [1] (setting [8]), 80% (active); in assay [1] (at 50.0 µM), 83.6% (active) and 25.6% (inactive); in assay [2] (setting [7]) it was -5% (inactive); in assay [2] (setting [8]) it was 60% (inactive); in assay [2] (at 50.0 µM) it was 55.8% (inactive) and 15.2% (inactive). In addition, the growth inhibition in assay [3] (setting [7]) was 16% (inactive); in assay [3] (setting [8]), 47% (inactive); in assay [3] (at 50.0 µM) it was 78.5% (active) and 22.2% (inactive); in assay [6] (setting [7]), -2% (inactive); in assay [6] (setting [8]), 11% (inactive); in assay [6] (at 50.0 µM), 72.5% (active) and -21.2% (inactive). For the same compound, the growth inhibition in assay [5] (setting [7]) was 38% (inactive); in assay [5] (setting [8]), 81% (active); in assay [5] (at 50.0 µM), 71.3% (active) and 20.9% (inactive).
With `COc1ccc2cc(C(C)=O)c3ccccc3c2c1`, the growth inhibition in assay [1] (setting [7]) was 11% (inactive); in assay [1] (setting [8]), 93% (active); in assay [1] (at 50.0 µM), 94.2% (active); in assay [2] (setting [7]) it was -34% (inactive); in assay [2] (setting [8]), 95% (active); in assay [2] (at 50.0 µM), 86.5% (active). Further, the growth inhibition is 1% (inactive) in assay [3] (setting [7]); 88% (active) in assay [3] (setting [8]); 96.2% (active) in assay [3] (at 50.0 µM); -2% (inactive) in assay [6] (setting [7]); 77% (active) in assay [6] (setting [8]); -8.2% (inactive) in assay [6] (at 50.0 µM). Also, the growth inhibition in assay [5] (setting [7]) is 2% (inactive); in assay [5] (setting [8]), 95% (active); in assay [5] (at 50.0 µM), 97% (active).
On to `O=P(C(=S)NC1CC2C=CC1C2)(c1ccccc1)c1ccccc1` (stereo not given), for which the growth inhibition in assay [1] (setting [7]) is 27% (inactive); in assay [1] (setting [8]), 93% (active); in assay [1] (at 50.0 µM), 48% (inactive); in assay [2] (setting [7]), 7% (inactive); in assay [2] (setting [8]), 94% (active); in assay [2] (at 50.0 µM), 51.1% (inactive). Besides, the growth inhibition in assay [3] (setting [7]) is 2% (inactive); in assay [3] (setting [8]), 90% (active); in assay [3] (at 50.0 µM) it was 26.4% (inactive); in assay [6] (setting [7]) it was 12% (inactive); in assay [6] (setting [8]), 85% (active); in assay [6] (at 50.0 µM), 73.4% (active). Further, the figures for the growth inhibition in assay [5] (setting [7]), in assay [5] (setting [8]) and in assay [5] (at 50.0 µM) were -31% (inactive), 90% (active) and 86.7% (active), respectively.
